Consider 40 compounds from PubChem BioAssay (Tox21).

Values without a mark were called inactive. A call without a number means that no potency is given here. The source made the active and inactive calls. Calls follow the shape of the dose curve; as a rule, active = well fitted curve in the direction sought with a large enough effect in the repeat runs; inconclusive = weak or mixed curves; inactive = flat fitted curve, though single readings scatter.
Potency is read from the fitted curve at half-maximal effect; tags tell the direction and shape of the fitted curve or compound fluorescence and quenching.

The nature of this assay: qHTS assay to test for compound auto fluorescence at 460 nm (blue) in HepG2 cells (AID 720687). As to conditions: autofluorescence 405/460 nm, 1 h; series mostly up to 91.3 µM. The text has this: U.S. Tox21 Program National Center for Advancing Translational Sciences [NCATS] NIH Chemical Genomics Center [NCGC] U.S. Environmental Protection Agency [EPA] National Institutes of Environmental Health Sciences [NIEHS] National Toxicology Program [NTP] U.S. Food and Drug Administration [FDA] Tox21 Assay Overview: Compound auto fluorescence often interferes with screening of the compound library against various biological targets and signaling pathways. Some of these compounds may have fluorophoric properties. Such properties may interfere with the assay outputs resulting in false positives and/or negatives. To decrease such complications and ensure the compound activities are relevant in terms of biological response, the Tox21 10K compound library was screened for auto fluorescence. From the fluorophores used as reporter signals in our screening assays, the auto fluorescence equivalencies of compounds against three fluorophores have been evaluated: Triamterene, Fluorescein and Rose Bengal sodium for blue, green and red fluorescence, respectively. The fluorescence intensities were measured using Excitation/Emission wavelengths at 405/460nm, 485/535nm and 540/590nm for blue, green and red labels, respectively. This assay includes the blue fluorescence data.
Tox21 Assay Protocol Summary: 2,000 HepG2 cells in 5 uL of culture medium (MEM containing 10% FBS) per well were dispensed into black wall/clear bottom 1536-well plates using a Multidrop Combi Dispenser (ThermoFisher Scientific, Waltham, MA). The assay plates were incubated overnight at 37 C to allow cell attachment to the well bottom, followed by the transfer of 23 nL compound or DMSO vehicle by a pintool work station (Kalypsys , San Diego, CA). After the assay plates were incubated for 1 hr at 37 C and 5% CO2, fluorescence intensities in the assay plates were measured by an Envision (PerkinElmer, Shelton, CT) plate reader using three labels for measuring blue, green and red fluorescence at […] 460, 535 and 590 nm respectively.
(Quantitative high-throughput screening tests each substance at several concentrations.)
Take `CCCCCCCC/C=C\CCCCCCCCOCCO`: the Potency entry is “inactive”. The same measure, in the same setting: the entry for `CC1(C)CCC(C)(C)c2cc(C(=O)Nc3ccc(C(=O)O)cc3)ccc21` is “inactive”; for `C[C@H]1[C@H]2CC[C@H]3[C@@H]4CC=C5C[C@@H](N(C)C)CC[C@]5(C)[C@H]4CC[C@]23CN1C` it is “inactive”; for `O=C(Nc1cccc(C(F)(F)F)c1)c1cc(Br)cc(Br)c1O` it is “inactive”. With `CCCCN1C(=O)[C@@H]([C@H](O)C2CCCCC2)NC(=O)C12CCN(Cc1ccc(Oc3ccc(C(=O)O)cc3)cc1)CC2`, the Potency entry is “inactive”.

Take `Cc1onc(-c2c(Cl)cccc2Cl)c1C(=O)N[C@@H]1C(=O)N2[C@@H]1SC(C)(C)[C@@H]2C(=O)O`: the Potency result is “inactive”.

For the compound `CCCCCCCC[N+](CCCCCCCC)(CCCCCCCC)CCCCCCCC`, the Potency entry was “inactive”. Consider `CC(C)=CCOc1ccc(/C=C/C(=O)c2ccc(OCC=C(C)C)cc2OCC(=O)O)cc1`, for which the Potency result was “inactive”.

With `Cc1cc(N)c(S(=O)(=O)O)cc1Cl`, the Potency entry is “inactive”. On to `Cc1cc(O)c(C(C)(C)C)cc1Sc1cc(C(C)(C)C)c(O)cc1C`, for which the Potency entry was “inactive”.

Consider `Cc1cc2c(cc1C(F)(F)F)N(C(=O)Nc1ccc(Oc3cccnc3C)nc1)CC2`, for which the Potency entry was “inactive”. As for `CCCCCCCCCCCCCCCC(=O)OC[C@H](O)[C@H]1OC(=O)C(O)=C1O`, the Potency entry is “inactive”. Take `CCc1cc(SCc2sc(-c3ccc(C(F)(F)F)cc3)nc2CN2CCN(c3ccc(OC)cc3)CC2)ccc1OCC(=O)O`: the Potency result was “inactive”. Consider `CC(C)OC(=O)c1cc2c(OCC(O)CNC(C)(C)C)cccc2[nH]1` (stereo not given), for which the Potency entry was “inactive”. Turning to `O=C(OC[C@H]1O[C@@H](OC(=O)c2cc(O)c(O)c(OC(=O)c3cc(O)c(O)c(O)c3)c2)[C@H](OC(=O)c2cc(O)c(O)c(OC(=O)c3cc(O)c(O)c(O)c3)c2)[C@@H](OC(=O)c2cc(O)c(O)c(OC(=O)c3cc(O)c(O)c(O)c3)c2)[C@@H]1OC(=O)c1cc(O)c(O)c(OC(=O)c2cc(O)c(O)c(O)c2)c1)c1cc(O)c(O)c(OC(=O)c2cc(O)c(O)c(O)c2)c1`, the Potency entry is “inactive”. For `O=C1C=CC(=O)N1c1ccc(Cc2ccc(N3C(=O)C=CC3=O)cc2)cc1`, the Potency entry was “inactive”. On to `C/C=C1/C(=O)C[C@H]2[C@@H]3CCC4=CC(=O)CC[C@]4(C)[C@H]3CC[C@]12C`, for which the Potency result was “inactive”. For `Cc1ccc(-n2nc(C(C)(C)C)cc2NC(=O)Nc2ccc(OCCN3CCOCC3)c3ccccc23)cc1`, the Potency entry is “inactive”. `N=C1N=C(N)c2cc3ccccc3cc21`: the Potency was 38.7 µM [fluorescent] (active). For `CC(C)(C)CC(C)(C)c1ccc(OCCOCC[N+](C)(C)Cc2ccccc2)cc1`, the Potency result was “inactive”.

In the case of `CCOC(=O)O[C@]1(C(=O)OCCl)CC[C@H]2[C@@H]3CCC4=CC(=O)C=C[C@]4(C)[C@H]3[C@@H](O)C[C@@]21C`, the Potency entry was “inactive”. The same measure, in the same setting: with `Cc1[nH]nc2c1N=C(c1ccccc1Cl)c1cc([N+](=O)[O-])ccc1N2` the entry was “inactive”. With `Nc1ccc2cc(S(=O)(=O)O)cc(O)c2c1N=Nc1ccccc1C(F)(F)F`, the Potency entry is “inactive”. Regarding `CCCCCCCCCCCCCCCC[N+](C)(C)CCN(Cc1ccc(OC)cc1)c1ncccn1`, the fluorescence, % of fluorescent control is 0.0553% [at 18.6 µM]. `O=C(O)c1cc(O)c2c(c1)C(=O)c1cccc(O)c1C2=O`: the Potency entry was “inactive”. In the case of `Cc1[nH]cnc1C[C@H]1CCc2c(C)c3ccccc3n2C1=O`, the Potency entry is “inactive”. Consider `O=C(Nc1cccc([N+](=O)[O-])c1)c1cc2ccccc2cc1O`, for which the Potency result is “inactive”.

`On1ccccc1=S`: the Potency entry is “inactive”. On to `Cc1cccc(CN2CCN(C(c3ccccc3)c3ccc(Cl)cc3)CC2)c1` (stereo not given), for which the fluorescence, % of fluorescent control is -0.0938% [at 18.6 µM]. For `CCCCCCC[N+](CC)(CC)CCCCc1ccc(Cl)cc1`, the fluorescence, % of fluorescent control was -0.0972% [at 18.6 µM]. On to `[Cl][Bi]([Cl])([c]1ccccc1)([c]1ccccc1)[c]1ccccc1`, for which the Potency result was “inactive”. Take `Cc1cccc(S(=O)(=O)O)c1C`: the Potency result was “inactive”.

For `CNCc1cc(F)ccc1Oc1ccc(Cl)c(Cl)c1`, the Potency entry is “inactive”.

Turning to `Oc1cccc2cc3cccc(O)c3c(O)c12`, the Potency result is “inactive”. Consider `Nc1c(Cl)cc(Cl)cc1Cl`, for which the Potency result is “inactive”. Consider `CCCCN(CCCC)c1ccc(C(=O)c2ccccc2C(=O)O)c(O)c1`, for which the Potency entry is “inactive”. Still for that read-out and setting: with `CCCC(C)c1ccccc1O` (stereo not given) the entry was “inactive”. For `COc1cc(-c2nc(NC(=O)c3cc4cc(C)cc(C)c4n3CC(=O)O)sc2CCC2CCCCC2)c(OC)cc1Cl`, the Potency entry was “inactive”. On to `COc1cccc2c1C(=O)c1c(O)c3c(c(O)c1C2=O)C[C@@](O)(C(=O)CO)C[C@@H]3O[C@H]1C[C@H](N)[C@H](O[C@@H]2CCCCO2)[C@H](C)O1`, for which the Potency result was “inactive”. In the case of `O=S1(=O)CC(Cl)(Cl)C(Cl)(Cl)C1`, the Potency entry was “inactive”.
